Reference: PubChem BioAssay (NCATS)
Inconclusive results are not listed. Activity calls are given as the source filed them. Calls follow the shape of the dose curve; as a rule, active = well fitted cell-killing curve with a large enough effect; inconclusive = small, poorly fitted or top-dose-only effect, or effect the other way; inactive = no such curve, though single readings can be large or run the other way.

Experiments:
[1] = Quantitative High-Throughput drug screen in 47 multiple myeloma cell lines against the NCATS MIPE library collection: MM1R_ATCC cell viability assay (AID 1918981); also: nearly all actives have a fitted effect of over 35% in size
Outline: (§1)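 ATP-based CellTiter-Glo luminescence after 48 h drug exposure (37 °C, 5% CO2) of 500 myeloma cells per well. DMSO-only wells set 100% viability, media-only wells 0%; MIPE 4.0 library added by pin tool.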

[2] = Quantitative High-Throughput drug screen in 47 multiple myeloma cell lines against the NCATS MIPE library collection: LP1_DSMZ cell viability assay (AID 1918982); also: nearly all actives have a fitted effect of over 35% in size
Outline: as §1

[3] = Quantitative High-Throughput drug screen in 47 multiple myeloma cell lines against the NCATS MIPE library collection: KMS28PE_JCRB cell viability assay (AID 1918983); also: nearly all actives have a fitted effect of over 35% in size
Outline: as §1

[4] = Quantitative High-Throughput drug screen in 47 multiple myeloma cell lines against the NCATS MIPE library collection: L363_DSMZ cell viability assay (AID 1918984); also: nearly all actives have a fitted effect of over 40% in size
Outline: as §1

[5] = Quantitative High-Throughput drug screen in 47 multiple myeloma cell lines against the NCATS MIPE library collection: KMS34_JCRB cell viability assay (AID 1918985); also: nearly all actives have a fitted effect of over 40% in size
Outline: as §1

[6] = Quantitative High-Throughput drug screen in 47 multiple myeloma cell lines against the NCATS MIPE library collection: OCIMY7_PLB cell viability assay (AID 1918987); conditions: OCI-MY7 myeloma viability, CellTiter-Glo ATP, 48 h; viability (% of DMSO): at 45.8 µM (top of the series); also: nearly all actives have a fitted effect of over 65% in size
Outline: as §1

[7] = Quantitative High-Throughput drug screen in 47 multiple myeloma cell lines against the NCATS MIPE library collection: OCIMY5_PLB cell viability assay (AID 1918988); also: nearly all actives have a fitted effect of over 65% in size
Outline: as §1

[8] = Quantitative High-Throughput drug screen in 47 multiple myeloma cell lines against the NCATS MIPE library collection: OPM1_PLB cell viability assay (AID 1918989); also: nearly all actives have a fitted effect of over 40% in size
Outline: as §1

[9] = Quantitative High-Throughput drug screen in 47 multiple myeloma cell lines against the NCATS MIPE library collection: SKMM1_PLB cell viability assay (AID 1919863); conditions: SKMM1 myeloma viability, CellTiter-Glo ATP, 48 h; viability: hits give low values; also: nearly all actives have a fitted effect of over 35% in size
Outline: as §1

[10] = Quantitative High-Throughput drug screen in 47 multiple myeloma cell lines against the NCATS MIPE library collection: U266_ATCC cell viability assay (AID 1919864); also: nearly all actives have a fitted effect of over 35% in size
Outline: as §1

[11] = Quantitative High-Throughput drug screen in 47 multiple myeloma cell lines against the NCATS MIPE library collection: XG6_PLB cell viability assay (AID 1919865); also: nearly all actives have a fitted effect of over 40% in size
Outline: as §1

[12] = Quantitative High-Throughput drug screen in 47 multiple myeloma cell lines against the NCATS MIPE library collection: XG1_PLB cell viability assay (AID 1919866); also: nearly all actives have a fitted effect of over 35% in size
Outline: as §1

[13] = Quantitative High-Throughput drug screen in 47 multiple myeloma cell lines against the NCATS MIPE library collection: VP6_DJ cell viability assay (AID 1919867); also: nearly all actives have a fitted effect of over 40% in size
Outline: as §1

[14] = Quantitative High-Throughput drug screen in 47 multiple myeloma cell lines against the NCATS MIPE library collection: PE2_PLB cell viability assay (AID 1919869); also: nearly all actives have a fitted effect of over 35% in size
Outline: as §1

[15] = Quantitative High-Throughput drug screen in 47 multiple myeloma cell lines against the NCATS MIPE library collection: PCM6_Riken cell viability assay (AID 1919870); also: nearly all actives have a fitted effect of over 30% in size
Outline: as §1

[16] = Quantitative High-Throughput drug screen in 47 multiple myeloma cell lines against the NCATS MIPE library collection: RPMI8226_ATCC cell viability assay (AID 1919871); also: nearly all actives have a fitted effect of over 30% in size
Outline: as §1

[17] = Quantitative High-Throughput drug screen in 47 multiple myeloma cell lines against the NCATS MIPE library collection: OPM2_DSMZ cell viability assay (AID 1919872); also: nearly all actives have a fitted effect of over 30% in size
Outline: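 Luminescent ATP measurement with CellTiter-Glo gives viability, scaled between DMSO-only wells (100%) and media-only wells (0%). Cells, 500 per well, faced library compounds for 48 hours at 37C.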

[18] = Quantitative High-Throughput drug screen in 47 multiple myeloma cell lines against the NCATS MIPE library collection: KMS11_JCRBsus cell viability assay (AID 1919873); also: nearly all actives have a fitted effect of over 50% in size
Outline: as §1

[19] = Quantitative High-Throughput drug screen in 47 multiple myeloma cell lines against the NCATS MIPE library collection: UTMC2_PLB cell viability assay (AID 1919868); conditions: CellTiter-Glo ATP luminescence, 48 h; viability (% of DMSO control): at 45.8 µM (top of the series); also: nearly all actives have a fitted effect of over 55% in size
Outline: as §1

[20] = Quantitative High-Throughput drug screen in 47 multiple myeloma cell lines against the NCATS MIPE library collection: KMS28BM_JCRB cell viability assay (AID 1919874); also: nearly all actives have a fitted effect of over 35% in size
Outline: as §1

Measured: Potency
Potency is read from the fitted curve at half-maximal effect.

CC(C)C[C@H](NC(=O)CNC(=O)c1cc(Cl)ccc1Cl)B1OC(=O)CC(CC(=O)O)(C(=O)O)O1 (stereo partly drawn)
active: [1] 0.0296 µM | [2] 0.0743 µM | [3] 0.0526 µM | [4] 0.0833 µM | [5] 0.0469 µM | [6] 0.0296 µM | [7] 0.0264 µM | [8] 0.0372 µM | [9] 0.209 µM | [10] 0.0526 µM | [11] 0.0264 µM | [12] 0.0418 µM | [13] 0.0296 µM | [14] 0.0296 µM | [15] 0.0469 µM | [16] 0.118 µM | [17] 0.132 µM | [18] 0.0418 µM

CCC(C=C[C@@H]1OC(=O)C=C[C@H]1C)=C[C@H](C)CC=CC(C)=C[C@@H](C)C(=O)[C@@H](C)[C@H](O)[C@@H](C)CC(C)=CC(=O)O
active: [1] 0.0098 µM | [2] 0.0277 µM | [3] 0.0247 µM | [4] 0.0078 µM | [5] 0.022 µM | [6] 0.0392 µM | [7] 0.0098 µM | [8] 0.0311 µM | [9] 0.022 µM | [10] 0.0247 µM | [11] 0.0156 µM | [12] 0.0247 µM | [13] 0.0139 µM | [19] 0.0175 µM | [14] 0.0196 µM | [15] 0.0098 µM | [16] 0.0311 µM | [17] 0.0277 µM | [18] 0.0139 µM | [20] 0.011 µM

O=C1NCCc2[nH]c(-c3ccncc3)cc21
active: [1] 2.64 µM | [2] 4.18 µM | [3] 4.69 µM | [4] 2.35 µM | [5] 5.26 µM | [6] 2.09 µM | [7] 8.33 µM | [8] 4.69 µM | [9] 5.26 µM | [10] 2.64 µM | [11] 1.87 µM | [12] 2.09 µM | [13] 3.72 µM | [14] 1.87 µM | [15] 1.66 µM | [16] 16.6 µM | [17] 14.8 µM | [18] 5.26 µM

CCc1ccc(C(=O)Nc2cc(CN3CCN(C)CC3)cc(C(F)(F)F)c2)cc1C#Cc1cnc2ccnn2c1
active: [1] 18.7 µM | [2] 16.6 µM | [3] 16.6 µM | [4] 6.62 µM | [5] 10.5 µM | [6] 1.87 µM | [7] 1.87 µM | [8] 7.43 µM | [9] 16.6 µM | [10] 18.7 µM | [11] 4.18 µM | [12] 4.69 µM | [13] 9.35 µM | [14] 4.69 µM | [15] 3.72 µM | [16] 20.9 µM | [17] 14.8 µM | [18] 4.69 µM | [20] 4.18 µM

Cn1cnc(=N)c2[nH]cnc21
active: [1] 0.0935 µM | [2] 0.166 µM | [3] 0.105 µM | [4] 0.132 µM | [5] 0.132 µM | [6] 0.0662 µM | [7] 0.132 µM | [8] 0.0662 µM | [9] 0.209 µM | [11] 0.132 µM | [12] 0.166 µM | [13] 0.0662 µM | [14] 0.332 µM | [15] 0.235 µM | [16] 0.264 µM | [17] 0.235 µM | [18] 0.0935 µM | [20] 0.0469 µM

COC[C@H](NC(=O)c1cnc(C)s1)C(=O)N[C@@H](COC)C(=O)N[C@@H](Cc1ccccc1)C(=O)[C@@]1(C)CO1
active: [1] 0.0418 µM | [2] 0.148 µM | [3] 0.0662 µM | [4] 0.0372 µM | [5] 0.0743 µM | [6] 0.0526 µM | [7] 0.0372 µM | [8] 0.118 µM | [9] 0.372 µM | [10] 0.0743 µM | [11] 0.059 µM | [12] 0.0743 µM | [13] 0.0662 µM | [19] 1.05 µM | [14] 0.0833 µM | [15] 0.187 µM | [17] 0.235 µM | [18] 0.0187 µM | [20] 0.0418 µM

O=C(C=Cc1ccc(CN(CCO)CCc2c[nH]c3ccccc23)cc1)NO
active: [1] 0.059 µM | [2] 0.148 µM | [3] 0.132 µM | [4] 0.059 µM | [5] 0.105 µM | [6] 0.0833 µM | [7] 0.0662 µM | [8] 0.0662 µM | [9] 0.187 µM | [10] 0.264 µM | [11] 0.235 µM | [12] 0.166 µM | [13] 0.059 µM | [14] 0.166 µM | [15] 0.132 µM | [16] 0.235 µM | [18] 0.0526 µM | [20] 0.0526 µM

CN(C)c1ccc2cc(C(=O)N[C@@H](CCCN=C(N)CCl)C(=O)NCc3ccccc3)ccc2c1
active: [1] 4.69 µM | [2] 14.8 µM | [3] 11.8 µM | [4] 6.62 µM | [5] 8.33 µM | [6] 13.2 µM | [7] 4.18 µM | [8] 7.43 µM | [9] 18.7 µM | [10] 2.96 µM | [11] 0.935 µM | [13] 4.69 µM | [14] 8.33 µM | [15] 4.18 µM | [16] 18.7 µM | [17] 18.7 µM | [18] 7.43 µM | [20] 7.43 µM
